Test results reported in PubChem BioAssay (NCATS).
Results filed as inconclusive are left out. Values without a mark were called inactive. The source made the active and inactive calls. The call rests on the fitted dose curve; in most records, active means well fitted activation curve with a large enough effect; inconclusive means small, poorly fitted or top-dose-only effect; inactive means flat fitted curve, though single readings scatter. Where a SMILES comes first, the peptide text is derived from it. [ ]: non-standard residue; d: D form. Hyp = O=C(O)[CH]1C[CH](O)CN1; Phe(ol) = N[CH](CO)Cc1ccccc1; Iva = CC[C](C)(N)C(=O)O; Aib = CC(C)(N)C(=O)O

Assay: Primary redox qHTS assay for identification of artifact compounds. (AID 1845223);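 on redox activity (% of DA3003): 0% = DMSO and 100% = reference compound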
Conditions: Amplex Red/HRP redox cycling with DTT, fluorescence; series mostly up to 53.8 µM; redox activity (% of DA3003): at the top concentration
In short: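 Amplex Red (25 uM) and HRP (250 mU/mL) in HBSS, with compounds for 15 min, then 250 uM DTT for 30 min, room temperature, dark. Fluorescence 525/598 nm read; normalized to DMSO and 10 uM DA3003; Hill fit.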
Potency means the concentration at half of the fitted maximal effect.

| SMILES | redox activity (% of DA3003) | Potency |
| --- | --- | --- |
| Cn1cc(-c2cnn3c(N)c(Br)c(C4CCCNC4)nc23)cn1 (configuration not stated) | -1.66% | – |
| NC(=O)C1=CC2C3C=CC2C(OC3=O)O1 (configuration not stated) | -7.61% [at 85.7 µM] | – |
| Cc1cn2cc(C(=O)N(C)CCO)cc(NC3CCOc4cccc(C)c43)c2n1 (configuration not stated) | 12.6% | – |
| Nc1nc2c(cnn2CCCc2ccc(O)cc2)c2nc(-c3ccco3)nn12 | -4.85% | – |
| Nc1ncnc2c1nc(Cl)n2C1OC2COP(=O)(O)OC2C1O (configuration not stated) | -2.51% | – |
| COc1ccc(C2=NC(c3ccc(Cl)cc3)C(c3ccc(Cl)cc3)N2C(=O)N2CCNC(=O)C2)c(OC(C)C)c1 (configuration not stated) | 10.7% | – |
| C=CC(=O)Nc1cc(-n2c(=O)ccc3cnc4ccc(-c5ccc(NS(C)(=O)=O)cc5)cc4c32)ccc1C | 0.266% | – |
| Cc1cc2c(N3CCCC3)nc(N3CCCC3)nc2n1C | – | 844 nM (active) |
| Nc1ncnc2c1c(-c1ccc(Cl)cc1)nn2-c1cccc(-c2cnnn2Cc2cccc(-c3ccccc3)c2)c1 | -0.451% | – |
| COc1ccc([C@H]2OC[C@H]3O[C@@H](O[C@H]4[C@@H]2NC[C@@H]4O)[C@H](O)[C@H]3O)cc1 | -0.142% | – |
| CCn1c(-c2nonc2N)nc2c(C#CCO)ncc(OCCCN)c21 | -3.41% | – |
| COc1ccccc1C(=O)Nc1cc2c(cc1N1CCCC1)n(C)c(=O)n2C | 1.12% | – |
| O=C(NCCO)c1cccc(-c2cc(Nc3ccc(OC(F)(F)F)cc3)ncn2)c1 | 18.8% | – |
| CN(C)CCC(CSc1ccccc1)Nc1ccc(S(=O)(=O)NC(=O)c2ccc(N3CCN(Cc4ccccc4-c4ccc(Cl)cc4)CC3)cc2)cc1[N+](=O)[O-] (configuration not stated) | -7.29% | – |
| CC(C)C[C@H](CO)Nc1nc(S[C@@H](C)c2ccccc2)nc2nc(N)sc12 | 0.625% | – |
| CC(C)(C)OC(=O)c1ncn2c1C(C)(C)Nc1ccccc1-2 | -2% | – |

| SMILES | redox activity (% of DA3003) | Potency |
| --- | --- | --- |
| O=C(Nc1nnc(-c2ccc3c(c2)OCCO3)o1)C1CCCCC1 | -0.647% | – |
| C=C1C(=O)O[C@@H]2/C=C(\C)CC/C=C(/C=O)[C@H](OC)[C@@H](OC(=O)C(C)C)[C@@H]12 | 14.9% | – |
| C=C1C(=O)OC2CC(C)C(CCC(C)O)=CCC12 (configuration not stated) | -3.25% | – |
| CC[C@@H](C)[C@@H]1OC2(C=C[C@H]1C)C[C@@H]1C[C@H](C/C=C(\C)[C@H](O[C@H]3C[C@H](OC)[C@H](O[C@H]4C[C@H](OC)[C@H](NC(C)=O)[C@H](C)O4)[C@H](C)O3)[C@H](C)/C=C/C=C3\CO[C@H]4[C@H](O)C(C)=C[C@@H](C(=O)O1)[C@@]34O)O2 (some centres not stated) | 14.4% | – |
| O=c1cc(N2CCN(c3cccc(C(F)(F)F)c3)CC2)[nH]c(=O)n1C1CCCCC1 | 6.64% | – |
| C=C[C@]1(C)C[C@H](O)[C@H]2C(=C)C(=O)O[C@@H]2[C@H]1C(=C)CO | -0.429% | – |
| CCNc1nc(Nc2cc(F)c(C(=O)N3CCOCC3)cc2OC)ncc1C(F)(F)F | -7.96% | – |
| COc1cc(C(=O)O)ccc1NC(=O)C1NC(CC(C)(C)C)C(C#N)(c2ccc(Cl)cc2F)C1c1cccc(Cl)c1F (configuration not stated) | -3.22% | – |
| C=C(COC(=O)C(O)C(O)CN)C12OC1C1(C)C(=CC2=O)C(O)C(O)CC1C (configuration not stated) | 18.2% | – |
| COc1ccc(CCO[C@@H]2O[C@H](CO[C@H]3OC[C@](O)(CO)[C@H]3O)[C@@H](OC(=O)/C=C/c3ccc(O)c(O)c3)[C@H](O[C@@H]3O[C@@H](C)[C@H](O)[C@@H](O)[C@H]3O)[C@H]2O)cc1OC | 10.5% [at 25.6 µM] | – |
| CC(C)S(=O)(=O)Nc1ccc(F)c(C(=O)c2c[nH]c3ncc(-c4cccnc4)cc23)c1F | 13.3% | – |
| CC(C)C[C@@H]1NC(=O)[C@@H]2C[C@@]34C[C@@H]5[C@@]6(C)CCCC(C)(C)C6CC[C@@]5(C)N(c5ccccc53)[C@H]4N2C1=O (some centres not stated) | -7.08% [at 25.6 µM] | – |
| Cn1c(CO)c(-c2ccccc2)c2cc([N+](=O)[O-])ccc21 | -1.5% | – |
| COc1ccc(C[C@H]2COC(=O)[C@@H]2Cc2ccc(O[C@@H]3O[C@H](CO)[C@@H](O)[C@H](O)[C@H]3O)c(OC)c2)cc1OC | -3.6% [at 25.6 µM] | – |
| Nc1nc(Cl)nc2c1ncn2C1OC(CO)C(O)C1F (configuration not stated) | -10.9% | – |
| CCC(C)(NC(=O)C(CCC(N)=O)NC(=O)C1CC(O)CN1C(=O)C(C)(C)NC(=O)C(C)(C)NC(=O)C(CC(C)C)NC(=O)CNC(=O)C(NC(=O)C(C)(C)NC(=O)C(C)(C)NC(=O)C(C)(C)NC(=O)C(Cc1ccccc1)NC(C)=O)C(C)C)C(=O)N1CC(O)CC1C(=O)NC(C)(C)C(=O)NC(CO)Cc1ccccc1 (configuration not stated) (Ac-F[Aib][Aib][Aib]VGL[Aib][Aib][Hyp]Q[Iva][Hyp][Aib][Phe(ol)]; configuration not given here) | 15.7% [at 11.5 µM] | – |
